# Laboratory results published in PubChem BioAssay AID624267 (The Scripps Research Institute Molecular Screening Center, 2012).
# Screen size: about 360,000 compounds; about 1,400 (0.39%) were called active. Cut-off read from the data, not from the text of the source: active = inhibition above about 21%; inactive = the rest. The full list was thinned out, with actives kept by preference.
# Biological target: Receptor-interacting serine/threonine-protein kinase 2 (Homo sapiens) (UniProt O43353)
# Test: NOD2-RIPK2 binding disruptors in cells, primary screen, fluorescence, CHO cells, BLA complementation (AID 624267);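 note: 0% = vehicle only and 100% = reference blocker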
# Settings: CHO BLA complementation NOD2-RIPK2, CCF4 ratio; at 4.98 µM; active compounds read high
# Sequence of Receptor-interacting serine/threonine-protein kinase 2 (Homo sapiens) (O43353 whole entry, looked up): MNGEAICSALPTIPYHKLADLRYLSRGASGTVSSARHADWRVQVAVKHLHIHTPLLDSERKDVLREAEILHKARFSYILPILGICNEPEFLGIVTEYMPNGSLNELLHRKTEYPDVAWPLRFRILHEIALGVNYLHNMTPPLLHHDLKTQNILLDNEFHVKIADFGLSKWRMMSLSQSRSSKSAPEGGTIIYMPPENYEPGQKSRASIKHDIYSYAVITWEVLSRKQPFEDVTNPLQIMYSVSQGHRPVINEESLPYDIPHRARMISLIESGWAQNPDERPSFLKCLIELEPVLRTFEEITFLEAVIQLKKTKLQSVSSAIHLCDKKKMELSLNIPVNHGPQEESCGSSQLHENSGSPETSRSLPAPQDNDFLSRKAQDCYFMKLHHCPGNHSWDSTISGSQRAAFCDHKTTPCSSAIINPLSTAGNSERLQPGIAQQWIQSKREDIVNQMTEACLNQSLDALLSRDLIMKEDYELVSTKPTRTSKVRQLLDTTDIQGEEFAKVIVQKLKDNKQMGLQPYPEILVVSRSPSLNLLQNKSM
row,Structure (SMILES),inhibition
1,CNC(=O)n1ccc(C(=O)N2CCCCC2)n1,1.22% (inactive)
2,COc1ccc(NC(=O)C(c2ccncc2)n2c(=O)c(-c3cc4ccccc4[nH]3)nc3ccccc32)cc1 (stereo not given),37.2% (active)
3,COCCCn1c(SCc2cccc(OC)c2)nc2cc(OC)c(OC)cc2c1=N,12.2% (inactive)
4,Nc1c(C(=O)c2cccs2)sc2nsc(SCCN3CCCCC3)c12,37.8% (active)
5,O=C(COC(=O)c1ccccc1NC(=O)c1ccco1)Nc1ccc2c(c1)OC(F)(F)O2,-2.03% (inactive)
6,COc1cccc(CNC(=O)COC(=O)CN2C(=O)NC3(CCCCC3C)C2=O)c1 (stereo not given),-6.08% (inactive)
7,C=CCNC(=O)COC(=O)c1ccccc1C(=O)N(C)C1CCCCC1,-6.21% (inactive)
8,OC(CN=c1sc2ccccc2n1CC(O)COc1ccccc1)COc1ccccc1 (stereo not given),-11.1% (inactive)
9,COc1cc(/C=N/NC(=O)Nc2ccccc2)ccc1OCCOc1ccccc1C,9.59% (inactive)
10,COc1cc2c(cc1OC)C1C(=O)c3cc(OS(C)(=O)=O)c(OC)cc3C1N(C)C2=O (stereo not given),3.51% (inactive)
11,O=C(Nc1ccccc1Cl)/C(Cl)=C(\Cl)S(=O)c1ccccc1 (stereo not given),70.5% (active)
12,COc1ccc(NC(=O)/C(Cl)=C(/Cl)S(=O)Cc2ccc(C)cc2)cn1 (stereo not given),95.1% (active)
13,O=[N+]([O-])/C=C/c1ccc2c(ccn2Cc2ccccc2)c1,87.9% (active)
14,O=S(=O)(c1ccccc1)N(Cc1cccc(F)c1)c1ccccc1,-10.2% (inactive)
15,O=[N+]([O-])c1ccc(N/N=C/c2ccccc2)cc1,24.8% (active)
16,CN(CC(=O)Nc1ccc(F)cc1)CC(=O)N1CCCCC1,3.04% (inactive)
17,O=C(NCc1ccncc1)C1CCN(C(=O)c2cccc(Cl)c2)CC1,-2.02% (inactive)
18,COc1ccc(C)cc1NC(=O)CCS(=O)(=O)c1cccc2nonc12,4.16% (inactive)
19,CC(C)(C)c1ccc(CCC2OCC(CN3CCOCC3)O2)cc1 (stereo not given),-4.96% (inactive)
20,NC(=O)NC(=O)C(OC(=O)CCNS(=O)(=O)c1ccccc1)c1ccccc1 (stereo not given),-7.31% (inactive)

row,Structure (SMILES),inhibition
1,CC1(C)NC(=O)N(CC(=O)Nc2ccc(-c3ccccc3)cc2)C1=O,4.81% (inactive)
2,Cc1ccc(CS(=O)(=O)CCC(=O)NCc2ccc(F)cc2)cc1,10.2% (inactive)
3,O=C(NN1C(=O)C2C3C=CC(O3)C2C1=O)c1ccncc1 (stereo not given),-1.04% (inactive)
4,O=C(CN1CCCCC1)N1c2ccccc2Sc2ccc(C(F)(F)F)cc21,1.57% (inactive)
5,O=C(Nc1ccc(CSc2ccccc2)cc1)c1ccc(CN2CCOCC2)cc1,-2.26% (inactive)
6,COc1ccccc1CSc1ncc(-c2ccc([N+](=O)[O-])cc2)[nH]1,29.2% (active)
7,CCc1ccccc1N(CC(=O)N1CCN(c2ccccc2F)CC1)S(C)(=O)=O,-2.64% (inactive)
8,O=C(NCCC1=CCCCC1)c1ccc(Cl)c([N+](=O)[O-])c1,-8.9% (inactive)
9,CN1CCN(/N=C/c2ccc(C#N)cc2)CC1,-13.1% (inactive)
10,Cc1nn(C)cc1N1C(=O)c2cccc3c(N)ccc(c23)C1=O,24.3% (active)
11,C[C@@H](NC(=O)c1nc[nH]c1C(=O)N1CCN(C(=O)OC(C)(C)C)CC1)c1ccccc1,1.84% (inactive)
12,Cc1ccc(C(=O)CN2C(=O)NC3(CCOc4ccccc43)C2=O)s1 (stereo not given),-4.27% (inactive)
13,COc1cccc(C(=O)NNC(=O)/C=C/c2ccccc2)c1,-14.4% (inactive)
14,O=[N+]([O-])c1ccc(N2CCN(c3ccc(O)cc3)CC2)c(Cl)c1,-4.55% (inactive)
15,CCOC(=O)C1(Cc2cccc(OC)c2)CCN(Cc2csc(C(C)=O)c2)CC1,-2.05% (inactive)
16,Cc1ccc(S(=O)(=O)N2CCN=C2SCc2c(F)cccc2Cl)cc1,4.62% (inactive)
17,CCN(CC)CCCC(C)n1c2nc(=O)[nH]c(=O)c-2nc2cc(Cl)ccc21 (stereo not given),31.2% (active)
18,O=[N+]([O-])c1cc(S(=O)(=O)NCCc2ccccn2)ccc1Cl,5.34% (inactive)
19,CCc1nnc(NC(=O)CSc2nc3c(c(=O)n2-c2ccccc2OC)SCC3)s1,-4.66% (inactive)
20,O=C(NC(=S)NC1CCSC1=O)c1ccccc1F (stereo not given),-9.93% (inactive)

row,Structure (SMILES),inhibition
1,CCOC(=O)Cc1c(C)nc2c(C#N)c(C)nn2c1C,1.59% (inactive)
2,C/C(=C/c1ccccc1)C(=O)N1CCN(c2ccccc2)CC1,-2.58% (inactive)
3,Cc1cccc(NC(=O)Cn2c(=O)n(Cc3ccccc3)c(=O)c3c(C)c(C)sc32)c1,-1.85% (inactive)
4,COc1cc(C(O)c2nc(-c3cccc(C(=O)O)c3)cs2)ccc1F (stereo not given),-2.31% (inactive)
5,CCCc1c(C(=O)Nc2ccc(F)cc2)cnn1-c1ccccc1,-3.44% (inactive)
6,COc1ccc(C2=CC(c3cccc(OC)c3)n3nnnc3N2)cc1 (stereo not given),26.8% (active)
7,O=C(/C=C/c1ccc(N2CCOCC2)cc1)c1ccccc1,30.6% (active)
8,NC(=O)COc1ccccc1C(=O)NC12CC3CC(CC(C3)C1)C2,2.45% (inactive)
9,CC(NC(=O)c1ccc(S(=O)(=O)Nc2ccccc2)cc1)c1ccc(S(N)(=O)=O)cc1 (stereo not given),3.07% (inactive)
10,O=C(Nc1ccc(OCCO)cc1)c1csc([C@H]2C[C@H](O)[C@@H](CO)O2)n1,-10.7% (inactive)
11,CC(C)CC(CO)N1CCN(C(=O)c2ccc(Cl)cc2Cl)CCC1=O (stereo not given),-4.88% (inactive)
12,Cn1c(SCC(=O)NC2CCCCC2)nnc1-c1ccc(N)cc1,-8.42% (inactive)
13,O=C1N(c2ccc(Cl)cc2)C(c2ccc(Cl)cc2)N2CCCN12 (stereo not given),8.61% (inactive)
14,FC(F)(F)C1CCCN(c2nsc3ccccc23)C1 (stereo not given),31% (active)
15,O=C(CCCN1C(=O)CSc2ncccc21)N1CCN(c2cccc(C(F)(F)F)c2)CC1,3.16% (inactive)
16,CN1CCN(CCCNC(=O)c2ccc(/C=C3\Oc4ccccc4N(Cc4ccc(Cl)cc4)C3=O)cc2)CC1,33.1% (active)
17,COC(=O)c1ccccc1N=NNc1ccc([N+](=O)[O-])cc1,2.92% (inactive)
18,N#Cc1cc([N+](=O)[O-])ccc1NCC1CCCO1 (stereo not given),-32.9% (inactive)
19,Cc1ccc(C(=O)N2CCC(n3nccc3NC(=O)Nc3cccc(F)c3)CC2)cn1,-2.88% (inactive)
20,CC(C)(C)C(=O)/C(C#N)=C/c1ccc(O)cc1,-19.2% (inactive)
